We go through six compounds from PubChem BioAssay.

Experiment [1] relates to Plasmodium falciparum Sir2 (PF13_0152, Sir2A). The experiment can be described thus: pfSir2 binders on small-molecule microarrays, primary screen, biochemical, small-molecule microarray, 635 nm fluorescence (AID 1098).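 Further: score merges spot fluorescence intensity with its signal-to-noise ratio.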 The following applies: small-molecule microarray binding, fluorescence 635 nm; higher = more signal.
The nature of experiment [2]: small-molecule microarray binders of probe aDKK1, primary screen, biochemical, biotinylated probe, 635/667 nm fluorescence (AID 1099).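 Further: score merges 667nm spot fluorescence with signal to noise across triplicate slides.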 The following applies: higher = more signal.
Experiment [3] is described as follows: small-molecule microarray binders of probe aCHRDL2, primary screen, biochemical, biotinylated probe, 635/667 nm fluorescence (AID 1100). The following applies: higher = more signal.
Experiment [4] can be described thus: splicing luciferase reporter signal modulators, primary screen, spliceosome inhibition project, cell-based, HEK293, splice +/- reporter (AID 1101).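 Further: HEK293 cells carrying a splicing-competent luciferase reporter gene; test concentration not given here.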 The following applies: luminescence, 24 h, higher = more signal, called active from +8 up or from −8 down. Background: In a reporter assay the amount or activity of a reporter protein is the signal.
Experiment [5] addresses Fibroblast growth factor 10 (Homo sapiens) (UniProt O15520). Description: FGF10 binders on small-molecule microarrays, primary screen, biochemical, small-molecule microarray, 635 nm fluorescence (AID 1102). The following applies: FGF10 binding, fluorescence 635 nm, higher = more signal.
Experiment [6] relates to glycogen synthase kinase-3 (GSK3A per assay name; protocol says GSK3B). Description: GSK3 binders on small-molecule microarrays, primary screen, biochemical, small-molecule microarray, 635 nm fluorescence, GSK3A (AID 1103). Further: the record names both GSK3A and GSK3B. The following applies: small-molecule microarray binding, fluorescence 635 nm; higher = more signal.
Experiment [7] deals with Epidermal growth factor receptor (Homo sapiens) (UniProt P00533). The experiment can be described thus: EGFR binders on small-molecule microarrays, primary screen, biochemical, small-molecule microarray, 635 nm fluorescence (AID 1104).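 Further: score merges 667 nm emission intensity with spot signal to noise over triplicate slides.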 The following applies: EGFR binding, higher = more signal.
Chain of Epidermal growth factor receptor (Homo sapiens) (P00533 whole entry, looked up): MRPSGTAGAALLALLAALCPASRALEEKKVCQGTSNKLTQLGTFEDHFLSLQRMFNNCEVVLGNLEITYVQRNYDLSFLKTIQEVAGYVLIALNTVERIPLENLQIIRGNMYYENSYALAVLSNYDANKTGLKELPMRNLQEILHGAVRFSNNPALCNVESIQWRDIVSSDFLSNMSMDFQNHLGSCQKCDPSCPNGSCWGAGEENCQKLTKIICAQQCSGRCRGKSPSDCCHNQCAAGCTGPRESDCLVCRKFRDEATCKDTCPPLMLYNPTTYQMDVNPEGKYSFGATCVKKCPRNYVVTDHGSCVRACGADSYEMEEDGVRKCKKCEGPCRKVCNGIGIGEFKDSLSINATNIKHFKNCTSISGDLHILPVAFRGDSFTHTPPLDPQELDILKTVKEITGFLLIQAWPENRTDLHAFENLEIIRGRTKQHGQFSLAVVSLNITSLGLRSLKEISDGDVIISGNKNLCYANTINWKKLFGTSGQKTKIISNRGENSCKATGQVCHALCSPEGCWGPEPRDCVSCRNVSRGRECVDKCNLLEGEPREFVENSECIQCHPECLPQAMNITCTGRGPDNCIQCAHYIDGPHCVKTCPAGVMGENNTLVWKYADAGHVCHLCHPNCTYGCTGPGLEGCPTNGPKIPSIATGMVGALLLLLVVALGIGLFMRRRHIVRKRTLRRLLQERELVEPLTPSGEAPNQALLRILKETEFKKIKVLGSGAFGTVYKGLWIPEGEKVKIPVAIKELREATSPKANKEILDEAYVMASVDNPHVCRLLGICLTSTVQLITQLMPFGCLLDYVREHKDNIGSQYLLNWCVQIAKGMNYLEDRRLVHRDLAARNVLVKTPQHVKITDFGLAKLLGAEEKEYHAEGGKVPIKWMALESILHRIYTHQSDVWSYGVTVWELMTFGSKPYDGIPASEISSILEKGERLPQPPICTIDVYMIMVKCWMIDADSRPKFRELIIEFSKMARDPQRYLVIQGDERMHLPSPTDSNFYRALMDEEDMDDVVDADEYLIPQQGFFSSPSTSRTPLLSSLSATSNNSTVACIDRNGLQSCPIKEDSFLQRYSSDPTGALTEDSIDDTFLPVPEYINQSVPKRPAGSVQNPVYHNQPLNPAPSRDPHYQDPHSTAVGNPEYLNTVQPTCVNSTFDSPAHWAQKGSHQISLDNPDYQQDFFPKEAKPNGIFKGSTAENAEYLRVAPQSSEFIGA
In experiment [8] the target is Follistatin-related protein 3 (Homo sapiens) (UniProt O95633). The experiment can be described thus: FSTL3 binders on small-molecule microarrays, primary screen, biochemical, small-molecule microarray, 635 nm fluorescence (AID 1105).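 Further: score merges emission near 667 nm and signal to noise per printed spot across three slides.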 The following applies: FSTL3 binding, higher = more signal.
Chain of Follistatin-related protein 3 (Homo sapiens) (O95633 whole entry, looked up): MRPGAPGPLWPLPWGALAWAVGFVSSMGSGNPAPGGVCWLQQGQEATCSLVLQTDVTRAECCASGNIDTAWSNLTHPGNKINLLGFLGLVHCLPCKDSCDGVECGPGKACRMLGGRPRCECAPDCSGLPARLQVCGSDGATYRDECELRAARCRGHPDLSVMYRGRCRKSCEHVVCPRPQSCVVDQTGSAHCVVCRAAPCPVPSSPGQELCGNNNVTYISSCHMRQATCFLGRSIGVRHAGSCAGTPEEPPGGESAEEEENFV
Experiment [9] deals with Dickkopf-related protein 1 (Homo sapiens) (UniProt O94907). Description: DKK1 binders on small-molecule microarrays, primary screen, biochemical, small-molecule microarray, 635 nm fluorescence scan (AID 1106).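 Further: score merges emission near 667 nm with signal to noise over three replicate slides.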 As to conditions: DKK1 binding, higher = more signal.
Chain of Dickkopf-related protein 1 (Homo sapiens) (O94907 whole entry, looked up): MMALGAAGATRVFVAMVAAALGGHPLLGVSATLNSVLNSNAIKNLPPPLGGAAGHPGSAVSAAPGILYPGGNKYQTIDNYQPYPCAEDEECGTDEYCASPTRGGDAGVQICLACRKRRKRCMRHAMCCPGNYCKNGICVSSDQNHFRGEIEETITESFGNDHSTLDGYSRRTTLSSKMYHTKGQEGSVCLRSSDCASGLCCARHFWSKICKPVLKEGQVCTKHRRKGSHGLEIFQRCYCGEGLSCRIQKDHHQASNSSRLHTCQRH
For experiment [10], the system named is Inhibin beta A chain (activin A). The experiment can be described thus: INHBA (activin A) binders on microarrays, primary screen, biochemical, small-molecule microarray, 635 nm fluorescence scan (AID 1107).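 Further: mouse activin A protein probed at 4.33 µg/mL on printed slides; score merges bound-protein fluorescence near 667 nm with spot signal-to-noise.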 As to conditions: small-molecule microarray binding, higher = more signal.
Experiment [11] deals with Human papillomavirus type 1a protein E7 (residues 44-93). Description: HPV1a E7 fragment binders on microarrays, primary screen, biochemical, small-molecule microarray, residues 44-93, 635 nm fluorescence (AID 1108).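 Further: E7 fragment applied at 1 µg/mL in TBST for 1 h at 4 C; score combines spot fluorescence with its signal to noise ratio.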 As to conditions: small-molecule microarray binding, fluorescence 635 nm; higher = more signal.
Experiment [12] can be described thus: modulators of HCV replicon luciferase signal, primary screen, HCV replication inhibitor project, Huh7 cells, luciferase reporter (AID 1109).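 Further: huh7 hepatoma cells harbouring a luciferase neomycin HCV replicon reporter; luciferase luminescence as measure of HCV replicon replication; test concentration not given here.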 As to conditions: 48 h, higher = more signal.
The target of experiment [13] is Left-right determination factor 2 (Homo sapiens) (UniProt O00292). The experiment can be described thus: LEFTY2 binders on small-molecule microarrays, primary screen, biochemical, small-molecule microarray, 635 nm fluorescence scan (AID 1110). The following applies: LEFTY2 binding, higher = more signal.
Chain of Left-right determination factor 2 (Homo sapiens) (O00292 whole entry, looked up): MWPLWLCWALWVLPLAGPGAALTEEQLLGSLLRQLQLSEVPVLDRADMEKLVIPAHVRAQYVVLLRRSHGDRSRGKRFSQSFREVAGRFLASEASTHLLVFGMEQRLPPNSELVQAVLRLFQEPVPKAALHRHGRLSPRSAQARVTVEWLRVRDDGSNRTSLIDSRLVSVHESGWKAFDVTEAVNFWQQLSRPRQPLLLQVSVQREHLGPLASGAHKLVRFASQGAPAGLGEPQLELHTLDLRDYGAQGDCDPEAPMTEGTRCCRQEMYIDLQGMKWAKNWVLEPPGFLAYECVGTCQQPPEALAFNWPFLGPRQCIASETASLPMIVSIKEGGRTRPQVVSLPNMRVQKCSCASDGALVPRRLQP
The target of experiment [14] is Calmodulin-1 (Homo sapiens) (UniProt P0DP23). Description: CALM1 binders on microarrays, EGTA buffer, profiling panel, biochemical, small-molecule microarray, Cy5-labelled CALM1 (AID 1111).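 Further: labelled calmodulin applied in Tris saline Tween buffer holding calcium plus EGTA and DTT.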 As to conditions: Cy5-CALM1 binding fluorescence, higher = more signal.
Experiment [15] has the same target. Description: calcium-bound CALM1 binders on microarrays, profiling panel, artefact control for SMM control-protein annotation, biochemical, small-molecule microarray, Cy5-labelled CALM1, plus calcium (AID 1112).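 Further: score merges spot fluorescence with signal to noise from triplicate slides.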 As to conditions: Cy5-CALM1 binding fluorescence, higher = more signal.
The nature of experiment [16]: small-molecule microarray binders of probe aWnt5a, primary screen, biochemical, biotinylated probe, 635/667 nm fluorescence (AID 1113).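 Further: score merges 667 nm fluorescence intensity with signal-to-noise per printed feature.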 The following applies: higher = more signal.
Experiment [17] in a line: small-molecule microarray binders of probe aShh, primary screen, biochemical, biotinylated probe, 635/667 nm fluorescence (AID 1114).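 Further: probe is biotin-labelled aShh protein from a stem cell growth factor screen; measures binding of labelled protein to compounds printed on the slide; score merges feature fluorescence at 667 nm with signal-to-noise.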 As to conditions: higher = more signal.
The nature of experiment [18]: small-molecule microarray binders of probe aNog, primary screen, biochemical, biotinylated probe, 635/667 nm fluorescence (AID 1115).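 Further: probe is biotinylated aNog protein used at 0.15 µg/mL for 1 h at 4 C; z-score combines 667 nm fluorescence of each spot with its signal to noise.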 As to conditions: higher = more signal.
Experiment [19] has as its target Torsin-1A-interacting protein 1 (Homo sapiens) (UniProt Q5JTV8). Description: LAP1 binders from COS7 cell lysate, primary screen, small-molecule microarray, 635/667 nm fluorescence (AID 1116). The following applies: COS7-hLAP1 lysate binding, 635 nm fluorescence, higher = more signal.
Experiment [20] deals with Alpha-bungarotoxin (Bungarus multicinctus) (UniProt P60615). The experiment can be described thus: alpha-bungarotoxin binders on microarray, profiling panel, artefact control for SMM control protein annotation, biochemical, small-molecule microarray, Alexa647 label, 635/667 nm fluorescence (AID 1117). The following applies: alpha-BTX-A647 binding fluorescence, higher = more signal.
Chain of Alpha-bungarotoxin (Bungarus multicinctus) (P60615 whole entry, looked up): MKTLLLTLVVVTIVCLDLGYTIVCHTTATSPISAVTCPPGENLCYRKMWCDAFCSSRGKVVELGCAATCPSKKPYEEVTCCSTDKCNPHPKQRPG

The source made the active and inactive calls.

Chain of Torsin-1A-interacting protein 1 (Homo sapiens) (Q5JTV8 whole entry, looked up): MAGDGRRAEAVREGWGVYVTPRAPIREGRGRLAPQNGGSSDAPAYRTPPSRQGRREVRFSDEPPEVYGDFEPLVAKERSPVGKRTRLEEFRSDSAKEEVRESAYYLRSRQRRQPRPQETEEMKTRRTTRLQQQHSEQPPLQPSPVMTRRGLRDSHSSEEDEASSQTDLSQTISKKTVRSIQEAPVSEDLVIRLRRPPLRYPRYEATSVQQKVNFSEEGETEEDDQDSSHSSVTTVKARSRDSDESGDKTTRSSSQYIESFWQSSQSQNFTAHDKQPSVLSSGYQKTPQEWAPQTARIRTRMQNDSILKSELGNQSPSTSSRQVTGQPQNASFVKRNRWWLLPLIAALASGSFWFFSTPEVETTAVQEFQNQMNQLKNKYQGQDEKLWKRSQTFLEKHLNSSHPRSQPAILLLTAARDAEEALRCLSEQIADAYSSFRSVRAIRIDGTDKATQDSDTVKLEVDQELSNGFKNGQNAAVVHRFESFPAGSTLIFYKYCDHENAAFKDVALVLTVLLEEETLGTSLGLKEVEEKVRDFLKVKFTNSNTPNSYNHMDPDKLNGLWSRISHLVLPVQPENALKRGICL
Chain of Fibroblast growth factor 10 (Homo sapiens) (O15520 whole entry, looked up): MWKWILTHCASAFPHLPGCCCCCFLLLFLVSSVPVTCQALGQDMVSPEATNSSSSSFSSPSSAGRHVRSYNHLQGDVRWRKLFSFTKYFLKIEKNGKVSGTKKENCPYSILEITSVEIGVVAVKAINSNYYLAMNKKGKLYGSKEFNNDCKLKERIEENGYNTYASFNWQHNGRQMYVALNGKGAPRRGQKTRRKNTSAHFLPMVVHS

`C=CC[C@@]1(C(=O)O)N=C(c2ccc(OCCCO)cc2)O[C@@H]1c1ccccc1N=[N+]=[N-]`: the composite z-score in [1] is 1.48; in experiment [2], 1.08; in experiment [3], 1.2; in [5], 0.291; in experiment [6], 0.658; in experiment [7] it was -0.107. Further, the composite z-score in experiment [8] is 0.316; in [9], -0.227; in experiment [10] it was 1.46; in experiment [11], 0.411; in experiment [13], 0.294; in [14] it was 1.39. In addition, the composite z-score is 0.341 in experiment [15]; -0.0236 in experiment [16]; -0.181 in experiment [17]; 1.24 in experiment [18]; 1.02 in experiment [19]; 1.77 in experiment [20]. Also, the results for the z-score in experiment [4] and in [12] were 0.0828 (inactive) and 1.03, respectively.
Consider `CCOC(=O)[C@H]1C[C@H]2O[C@@]23C[C@H]1C(=O)N1CCCC1[C@@H]3O[Si](C)(C)C(C)(C)C` (stereo not given in full), for which the composite z-score in [1] was -0.169; in experiment [2], -0.199; in experiment [3] it was -0.528; in experiment [5] it was 0.476; in [6], -0.445; in experiment [7], -0.694. For the same compound, the composite z-score in [8] is -0.198; in experiment [9], 0.0691; in [10], 0.198; in experiment [11] it was -0.917; in experiment [13], -0.0688; in experiment [14], -0.821. The composite z-score in experiment [15] was -0.392; in experiment [16] it was -0.184; in [17], -0.138; in experiment [18], -0.202; in [19] it was -0.132; in [20], -0.789. The z-score is 0.376 (inactive) in experiment [4] and -0.633 in [12].
Turning to `O=C1c2ccccc2[C@@]2(Cc3ccccc3N(Cc3ccccc3)C2=O)[C@H](c2ccc(CO)cc2)N1C1CCCCC1`, the composite z-score in [1] was 1.3; in experiment [2], -0.367; in experiment [3], -0.292; in [5] it was 0.831; in experiment [6], 0.152; in experiment [7] it was 0.131. Besides, the composite z-score in experiment [8] was 0.41; in [9], 0.662; in experiment [10] it was 0.784; in [11], 0.438; in experiment [13], 0.186; in experiment [14], 0.0329. The composite z-score in [15] was -0.105; in experiment [16], -0.202; in [17], 0.0062; in experiment [18], -0.444; in [19] it was -0.345; in [20], 0.0868. In addition, the z-score was -0.322 (inactive) in experiment [4] and -0.717 in experiment [12].
On to `CC(C)c1ccc(NN2C(C(O)c3c(F)cccc3Cl)C=CC3C(=O)N(c4ccccc4)C(=O)C32)cc1` (stereo not given), for which the composite z-score was found to be 0.683 in [1]; 1.24 in experiment [2]; 1.13 in experiment [3]; 0.62 in experiment [5]; 0.852 in experiment [6]; 0.389 in [7]. Further, the composite z-score was 0.766 in experiment [8]; -0.247 in [9]; 0.945 in [10]; 1.23 in experiment [11]; 0.0094 in [13]; 1.88 in experiment [14]. For the same compound, the composite z-score came to 0.98 in experiment [15]; 0.136 in experiment [16]; 1.38 in [17]; 1.94 in [18]; 0.47 in [19]; 1.81 in experiment [20]. For the same compound, the z-score was -1.11 (inactive) in experiment [4] and -0.242 in [12].
For `Cc1ccc(S[C@]2(C(=O)NCc3ccccc3)CC(=O)N(Cc3ccccc3Cl)[C@@H]2c2ccc(CO)cc2I)cc1`, the composite z-score is 0.49 in [1]; 0.302 in [2]; 1.13 in experiment [3]; -0.761 in experiment [5]; -0.528 in [6]; -1.17 in [7]. The composite z-score in experiment [8] was -0.689; in experiment [9] it was -1.22; in experiment [10], 0.962; in experiment [11], -0.173; in experiment [13], -2.11; in experiment [14], -0.162. Moreover, the composite z-score was 0.137 in [15]; -0.124 in experiment [16]; -0.426 in experiment [17]; -0.581 in experiment [18]; 0.0931 in [19]; 1.7 in experiment [20]. Also, the results for the z-score in experiment [4] and in experiment [12] were -1.6 (inactive) and -1.74, respectively.
Consider `CC(C)CNC(=O)[C@@]1(c2ccc([N+](=O)[O-])cc2)CC(=O)N(CC23CC4CC(CC(C4)C2)C3)[C@@H]1c1ccc(CO)cc1`, for which the composite z-score in experiment [1] worked out at 0.947; in experiment [2] it was 0.0324; in experiment [3], 0.555; in experiment [5], 1.24; in experiment [6] it was 0.715; in [7], 0.283. The composite z-score in [8] is 0.58; in experiment [9] it was 0.127; in experiment [10], 0.328; in experiment [11], 1.07; in experiment [13] it was -0.15; in experiment [14] it was -0.367. In addition, the composite z-score in experiment [15] is 0.113; in experiment [16], 0.0215; in [17], -0.0709; in experiment [18], 1.23; in [19] it was 1.96; in experiment [20] it was 0.438. The z-score in experiment [4] is -2.11 (inactive); in [12] it was -2.62.
